Test results taken from the OligoGym collection.

What follows are sequences tested against PQLC1 (assay: pooled miR-30 sensor sort-seq; sequence = guide strand). Conditions: shRNA.

Going from TTGAGCTCGTTGGCCACACGGA to TTGACTTCTTCATCCTTGCTAT, the sensor-assay potency score (higher = more potent) rises from -0.78 to 0.0479.

Going from TAGTCCGAGAAGCTGCTCCACT to TCGAAGTCCAGGAAGGACCGCC, the sensor-assay potency score (higher = more potent) rises from -0.969 to -0.0699.

First: TGCACGTAGTCCGAGAAGCTGC
Second: TAGGTGGAGAAGCCGTCGGCGT
The sensor-assay potency score (higher = more potent) of the first is higher: -1.19 for the first, -1.4 for the second.

Compared with TCTGCAGCTGTAAAGGAGCGGC, ATGAGCACCATCTTGATGCTCA is lower in sensor-assay potency score (higher = more potent): -0.795 for the first, -0.811 for the second.

Going from TTCTTCATCCTTGCTATCTGCA to AACCTTGACTTCTTCATCCTTG, the sensor-assay potency score (higher = more potent) rises from -0.201 to 0.292.

Work on AAGTCCAGGAAGGACCGCCTGG yielded a sensor-assay potency score (higher = more potent) of -1.26.

The sequences below were run against PRADC1 in the same assay as above. Conditions: shRNA.

Compared with AAAGATACCACCAAAGTCCTTG, TGAATCTGCTCATACCTTGTGT is lower in sensor-assay potency score (higher = more potent): 0.163 for the first, -0.084 for the second.

Going from TTTTGTTTCGGGTTCTAGCCAG to TAGCATGAGACACCCTTGGGGG, the sensor-assay potency score (higher = more potent) falls from -0.533 to -0.696.

Going from TCATGTAGCCGTCTCGGCCGAG to TAAACCACTCCAACAACTGCTG, the sensor-assay potency score (higher = more potent) rises from -1.06 to 0.158.

Going from TGGATGAAGAAACCGTTGCTGA to ATCATCTCCACGTAGAAGCTGT, the sensor-assay potency score (higher = more potent) rises from -1.26 to -0.485.

Going from TTGTGTGAAAGATACCACCAAA to ATGCTGGTGACATTGACTGGGA, the sensor-assay potency score (higher = more potent) rises from -1.24 to -1.

First: TCTTGTAGCATGAGACACCCTT
Second: TTTGTTTCGGGTTCTAGCCAGA
The sensor-assay potency score (higher = more potent) of the first is higher: -0.0908 for the first, -0.698 for the second.

The sequences below were run against PRAMEF6 in the same assay as above. Conditions: shRNA.

Compared with TATTGTGAGGACCTTTAACGAG, ATCAGCATCATAACTCTCCCGG is higher in sensor-assay potency score (higher = more potent): -1.02 for the first, -0.511 for the second.

First: TCAGCATCATAACTCTCCCGGG
Second: TTGGACAGTCCTGCACTGGTGT
The sensor-assay potency score (higher = more potent) of the first is lower: -0.662 for the first, -0.525 for the second.

First: TTGGAGGCAGCACAGCTTGAGG
Second: TTGGGTAAGCAGTGCATCCAGC
The sensor-assay potency score (higher = more potent) of the first is lower: -1.39 for the first, -0.474 for the second.

Going from TTAGTTATTGTGAGGACCTTTA to TTTTGGAGGCAGCACAGCTTGA, the sensor-assay potency score (higher = more potent) falls from -0.654 to -1.46.

TACAGCTCCACGCATAAGTTTT was tested, and the sensor-assay potency score (higher = more potent) was -1.43.

Each sequence was assayed against PRB2 in the same assay as above. Conditions: shRNA.

Going from TTCGGGACTTGTTGTCTCCTTG to TGGCTTTCCTGCTATTAGGGAG, the sensor-assay potency score (higher = more potent) falls from -0.146 to -0.778.

Compared with GAGGAGATCGAGAACTTCGGGA, TTGGGACTTGTTGTCTCCTTGT is higher in sensor-assay potency score (higher = more potent): -0.989 for the first, -0.258 for the second.

First: TCGAGAACTTCGGGACTTGTTG
Second: TTGAGGATTGTTGCCTTCTTGT
The sensor-assay potency score (higher = more potent) of the first is lower: -0.988 for the first, -0.928 for the second.

Going from TCGGGACTTGTTGTCTCCTTGT to ACTTGTTGTCTCCTTGTGGGGG, the sensor-assay potency score (higher = more potent) rises from -0.96 to -0.828.
